# Assay outcomes: PubChem, The Scripps Research Institute Molecular Screening Center
# Only some compounds are listed: those with a hit (about 4.1% of all), similar ones and a draw of the others.
# hgDAF12 agonist – agonists of H. glycines DAF-12 nuclear receptor | activation, % at 6.8 µM | HEK293 GAL4-hgDAF12 UAS-luciferase reporter, agonist luminescence; normalized to butyrate control | AID 687014 | hit rate 1.8% among 370,000;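 active = activation above a cutoff set at the mean of all screened compounds plus 3 SD, cut at about 10% in these data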;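 note: 0% = DMSO wells and 100% = sodium butyrate wells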
# DAX1 inh-1 – NR0B1 (DAX1) inhibition; inhibition, % at 6.75 µM; P51843; HEK293 Gal4-DAX1 luciferase reporter, luminescence; hit rate 0.99% among 340,000;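 active = inhibition above the mean over all tested compounds plus 3 SD, cut at about 4.2% in these data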;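 note: 0% = DAX1-transfected cells with DMSO and 100% = empty-vector control cells with DMSO; inhibition shows as a rise in luminescence from relieved DAX1 repression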
# Target sequence (P51843 207-470 limits assumed): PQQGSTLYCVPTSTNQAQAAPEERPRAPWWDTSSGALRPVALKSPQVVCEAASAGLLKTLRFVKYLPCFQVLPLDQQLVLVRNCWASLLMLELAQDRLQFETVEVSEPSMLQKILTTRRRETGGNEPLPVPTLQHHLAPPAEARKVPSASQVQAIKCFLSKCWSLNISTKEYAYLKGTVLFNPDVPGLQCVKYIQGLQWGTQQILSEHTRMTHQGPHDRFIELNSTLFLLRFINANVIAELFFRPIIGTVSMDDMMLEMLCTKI
# ssDAF-12 act – S. stercoralis DAF-12 activation, primary screen; activation, % at 6.8 µM; hit rate 1% among 370,000; HEK293 ssDAF-12/GRIP1 lit1-tk-luc reporter, luminescence; % of 3 µM dafachronic acid response;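 active = activation above the mean over all tested compounds plus 3 SD, cut at about 0.9% in these data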;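 note: 0% = DMSO-only wells and 100% = 3 µM delta7-dafachronic acid wells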
# DAX1 inh-2 – DAX1 (NR0B1) inhibition, primary screen | HEK293T StAR-luciferase reporter, SF-1/DAX-1 repression relief | hit rate 1.1% among 370,000 | inhibition, % at 6.8 µM;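 active = inhibition above the mean over all tested compounds plus 3 SD, cut at about 3.6% in these data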;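 note: 0% = DAX-1 cells with DMSO and 100% = cells lacking DAX-1 with DMSO; higher inhibition means more luminescence from relief of DAX-1 repression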
# hcDAF12 agonist – H. contortus DAF-12 activation, primary screen | activation, % at 6.8 µM | AID 652067 | HEK293 hcDAF-12 lit1-tk-luc reporter, luminescence; 0% DMSO, 100% Δ7-dafachronic acid | hit rate 1.4% among 370,000;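 active = activation above the mean of all tested compounds plus 3 SD, cut at about 5.5% in these data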;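 note: 100% = response to 3 µM Δ7-dafachronic acid high control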
# The depositor's hits bear a star; . = not tested or not shown.
SMILES,hgDAF12 agonist,DAX1 inh-1,ssDAF-12 act,DAX1 inh-2,hcDAF12 agonist
O=C(NCCc1ccccc1)c1cccnc1,11.5*,1.8,-0.7,1.3,0.8
CC(C)N1CCCCC(NC(=O)Cc2ccccc2)C1=O (stereo not given),-2.2,.,-1.5,0.4,-1.0
O=C(NC1CCCCN(Cc2ccc(Cl)cc2)C1=O)c1c(F)cccc1F (stereo not given),-1.3,.,-1.1,-0.1,-2.2
COc1cc(CCC(C)=O)ccc1OC(=O)c1c(-c2c(F)cccc2Cl)noc1C,-2.0,.,-1.4,-0.4,-2.9
CSc1ncccc1C(=O)OCC(=O)c1cc(C)n(C)c1C,4.1,4.3*,0.5,2.3,6.4*
O=C(N/N=C1\CCCc2ccccc21)c1ccccc1Cl,2.8,1.0,-0.7,0.8,0.9
CCc1cc2ccccc2nc1Cl,-0.3,6.1*,-1.3,0.3,0.1
Cc1noc(C)c1NC(=O)N(C)C[C@H]1OCc2cnnn2CCCC(=O)N([C@H](C)CO)C[C@@H]1C,1.4,1.1,1.3*,1.1,3.2
Cc1cc(C)cc(NC2=CC(=O)CC(c3ccco3)C2)c1 (stereo not given),-1.2,2.4,-0.8,-0.6,1.9
Cn1c(=NC(=O)CN2C(=O)C3CC=CCC3C2=O)sc2ccccc21 (stereo not given),-0.4,-1.5,0.1,0.5,2.2
O=C(c1cc2c(s1)-c1ccccc1OC2)N1CCN(c2ccccn2)CC1,0.7,5.4*,-0.7,0.2,0.2
COc1ccc(NC(=S)NC(=O)/C=C/c2ccccc2)cc1,-2.2,-0.6,-1.6,-0.5,-1.6
COC(=O)c1nnn(-c2nonc2N)c1CN1CCCC1,2.1,4.4*,-0.7,-0.2,-0.8
O=c1oc2ccc(Cl)cc2nc1/C=C(\O)c1cccs1,2.8,3.1,-0.4,2.3,5.6*
COc1cccc(-c2cc3nc(C)c(C)c(N4CCN(Cc5ccco5)CC4)n3n2)c1,5.5,.,-1.3,.,-1.2
COc1ccc(C2CC(c3ccc(F)cc3)n3nc(NC(=O)c4ccco4)nc3N2)cc1 (stereo not given),-0.7,4.8*,-1.3,-0.6,-0.6
COC(=O)CSCc1nc2ccccc2[nH]c1=O,2.2,-0.1,0.8,-1.1,5.6*
CCOc1cc(OCC)cc(C(=O)N2CCC[C@@H]2C(=O)N2CCC[C@@H]2C(=O)NCc2ccccc2Cl)c1,3.5,.,1.0*,-0.7,2.0
N#Cc1ccccc1NC(=O)CN1C(=O)NC2(CCCC2)C1=O,-1.2,4.7*,-0.8,0.1,4.9
CCOC(=O)N/N=C/c1c(C)nn(-c2ccccc2Cl)c1Cl,11.1*,2.4,-0.7,0.6,4.1
Cc1ccccc1NC(=S)NCCc1c[nH]c2ccccc12,1.8,1.1,-0.1,-0.5,6.0*
Nc1ccccc1NC(=O)c1ccccc1N,5.0,-0.2,-0.3,0.5,0.2
CCOC(=O)C1CCN(C(=O)C(C)(C)NC(=O)Nc2ccc(N(C)C)cc2)CC1,-1.6,.,-1.9,.,0.0
CCC[C@H]1CN(c2ccccc2)C(=O)[C@@H]1CC(=O)Nc1ccc(Br)cc1,4.2,7.8*,-0.3,1.1,1.0
CCOC(=O)CN1CC23C=CC(O2)C(C(=O)Nc2cc(OC)ccc2OC)C3C1=O (stereo not given),-3.1,4.9*,-1.1,0.3,-1.6
SMILES,hgDAF12 agonist,DAX1 inh-1,ssDAF-12 act,DAX1 inh-2,hcDAF12 agonist
COc1cccc2sc(N(CCCN(C)C)C(=O)c3ccc(S(=O)(=O)N4CCc5ccccc5C4)cc3)nc12,1.6,0.1,-1.0,-0.4,0.8
O=S1(=O)c2ccc(N3CC[C@@H](O)C3)cc2OCCCN1C1CC1,-1.7,.,-1.3,0.1,-2.1
Cc1ccc(-n2nnnc2SCC(=O)NCC2(N3CCOCC3)CCCCC2)c(C)c1,-6.3,-2.1,-1.6,-2.9,-3.8
CCOC(=O)CC[C@@]1(C(=O)OCC)C[C@@H](CC(=O)NCCc2ccccc2OC)C(=O)N2CCCC=C21,-3.0,.,-0.9,-1.1,-0.9
O=C(NCc1ccccc1)c1ccc(-c2ccccc2F)o1,10.1,2.6,0.9*,2.6,1.1
COc1ccc(-c2noc(C3CCCN(C(=O)Nc4ccc(Cl)cc4)C3)n2)cc1 (stereo not given),2.5,.,-1.3,-0.9,0.2
Cc1ccc(CN2CCCCC(NC(=O)Nc3ccccc3-c3ccccc3)C2=O)cc1 (stereo not given),-2.9,.,-0.8,-1.5,-2.0
Cc1ccnc(NC(=O)CNC(=O)Cc2cccc3ccccc23)c1,8.7,2.9,1.3*,3.4,2.5
